Measurements reported in the supplement of paper PMC11417369.
± gives the standard deviation of the averaged measurements. Over roughly 25,000 sequences, “ln(normalized median fluorescence intensity)” has its median near 8.6; the highest 2% begin near 10. Only a selection was taken, and the highest values are over-represented in it overall.

What follows are sequences tested on PfAP2-EXP AP2 domain (GST-tagged) (assay: gcPBM binding intensity (ln(normalized median fluorescence intensity)); higher = stronger DNA binding).
How it was run: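 After 1 h on an Agilent 4 × 180k array of primer-extended double-stranded 36-bp intergenic genomic probes and negative controls, bound GST-tagged P. falciparum DNA-binding domains were detected with Alexa488 anti-GST antibody and scanned at 488 nm. The domains had been expressed in E. coli, and binding took place in 1× PBS with 1% milk, 0.2 mg/ml BSA, 0.5% salmon testes DNA and 0.03% Triton X-100. Binding intensity is the highest Masliner-normalised natural-log median intensity across replicate spots of either probe orientation.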

Sequence	gcPBM binding intensity (ln)
GTCTATTCAAAAAAGTGTACGGACATATAAACATAC [XGTACX_site6516]	9.04 ± 0.28
TTGTTAATATATATATGTACTTATTTATTTATTTAT [XGTACX_site2274]	8.51 ± 0.35
AAATGTTGAAATGATACACACATATATATATATATA [CACACA_site2517]	10.3 ± 0.32
TCATAAATTAAACAAACACACACGTTCTTTTATTTA [CACACA_site713]	8.38 ± 0.33
ATACAAAAGGGGAATACACACACATATATATATATA [CACACA_site8694]	10.1 ± 0.33
GATGCTAAAATTTATACACACAAAAAAAAAAAATTC [CACACA_site3284]	8.47 ± 0.46
GAACATACTCAAATAGCACACACATAAATAAAAATG [CACACA_site9283]	8.89 ± 0.56
ATGTGTGTATACATCAATTATATATATATTATGTAT [GTGCAC_negctrl_site720]	8.6 ± 0.33
CATATACATACACATACACACATACACCCATACACA [CACACA_site8514]	8.77 ± 0.55
TTAAAAAAATAATTAACACACACATGTATATCTATA [CACACA_site9026]	8.21 ± 0.42
AAGAAAAAAAAAAAAACACACATATATTTATTTATA [CACACA_site7042]	8.06 ± 0.47
AAGTTTTTTTTTAACACACACATAATAAAATAAATA [CACACA_site446]	8.46 ± 0.31
ATATATATATATATATGGTAAAGTAAAAGGAAATAC [XGTACX_negctrl_site45]	10.3 ± 0.3
AAACTTTTTTTAAAAACACACATATATATTTATATA [CACACA_site4092]	8.36 ± 0.41
AAAAAAAAAAAACATACACACATACATACAGATATA [CACACA_site4681]	8.5 ± 0.64
GGGGAAAAAAAAAAAGGAAAAAGAAAAAAAAAAAAA [GTGCAC_negctrl_site489]	8.38 ± 0.39
AAAAATTAGAAACACACACACATATATATATATATT [CACACA_site1042]	8.71 ± 0.22
ATATAGATGCATAATACACACATCAGATAATTAACC [CACACA_site6871]	8.64 ± 0.33
AATGATTTTGATTAACGTACGTACAAATATATATAT [XGTACX_site6604]	9.31 ± 0.057
TTTATAATTTATATCACACATATATCTGTAATAAAT [CACACA_site5048]	8.24 ± 0.44
AAGAACAAACAAAATAGTACAATATATATATATATA [XGTACX_site4258]	10 ± 0.28
GAAATTAAATGACATACACACTATATTATATATTTT [CACACA_site5693]	8.34 ± 0.35
TTAGGCAAGGCGGGGGGTACGTTTTTATATAATTAT [XGTACX_site8029]	10.7 ± 0.18
AAAAAAATAATATAAATAATGAAAAGATATAAATAA [GTGCAC_negctrl_site432]	8.54 ± 0.35

Sequence	gcPBM binding intensity (ln)
CATTTAAAATTTGTTTGTACATATATATATATATAT [XGTACX_site6729]	10.2 ± 0.26
TTTATTAATTAAACCATACACACATAATTTTTTTAT [CACACA_site842]	8.34 ± 0.47
TGTATGAAATATATTACACACATATAAAATCTATAT [CACACA_site6514]	8.35 ± 0.57
ATATATATATATATATGTACATATTTTTAATTATAA [XGTACX_site7444]	9.86 ± 0.13
TATTTTCCATGAGGTAGTACACATTAAAAAATCGTT [XGTACX_site6887]	8.44 ± 0.29
ATTATACTTTCCATTCGTACATATATAAATAAATAA [XGTACX_site6245]	8.93 ± 0.35
ATATAATTCAAATACAGTACATATACAATATATACA [XGTACX_site1191]	8.21 ± 0.3
ATATATATATATATATGTACTTATGTCATCATTAAA [XGTACX_site5316]	10.3 ± 0.35
ATAAATTGAAGTAAATTTGACCTTTTTTTTTTTTTT [GTGCAC_negctrl_site354]	8.31 ± 0.27
ATAGCATATATTTTTTGTACATATGTTATATATATA [XGTACX_site2184]	8.96 ± 0.071
TAATATAACAAAAAAATAAAATAAAATAAAAAATAA [CACACA_negctrl_site109]	8.4 ± 0.41
GTACAAATGTTGTGTATATATACACACATACATATA [XGTACX_negctrl_site276]	8.69 ± 0.33
ATGGTCTGTTAAAGATGTACTTTTTAAAAATAAACG [XGTACX_site2583]	8.48 ± 0.25
TAAAAGGATACATATACACACATATATATATATATA [CACACA_site2791]	10.2 ± 0.42
TAAATAAATATATATACACACATATATATATATATA [CACACA_site598]	10.1 ± 0.36
AATACATACGGACACACACACACATATATATATATA [CACACA_site5884]	10.3 ± 0.17
ATATTCATATATTTACGTACATACATTTATATATTT [XGTACX_site7644]	8.85 ± 0.37
TAGTTACCTTAATATTGTACTTTTCTTTCATATATG [XGTACX_site1309]	8.82 ± 0.38
ACATCTCTTATATATTCACACACATATATATAATTA [CACACA_site8424]	8.82 ± 0.35
AACACAAGAACAGAACGTACACACACATATATATAT [XGTACX_site7347]	9.76 ± 0.16
AGTATATAAAATACTGTATCGATGGGGGAGGGCGCA [CACACA_negctrl_site1612]	9.97 ± 0.23
AAGGTTTTGGGTTTTAATTAATTTAATATGATTATA [XGTACX_negctrl_site147]	8.46 ± 0.59
TCCTTTTTTAAAAGTTGTACATTATTGTTATTTGTT [XGTACX_site4686]	8.65 ± 0.3
ATTTTTGTTATTACATGTACCCATAATTATTATTAA [XGTACX_site3558]	9.22 ± 0.44
